aSyn yeast inh = alpha-synuclein toxicity inhibition in yeast | Yeast expressing alpha-synuclein, growth rescue, BacTiter-Glo, 24 h | Potency, µM (titrated, usually from 46.1 µM), inactives show top-dose growth rescue (activation), hits mostly activators | hit rate 0.14% among 370,000; also: % of control where 0% means no effect; nearly all actives have a fitted effect of over 65% in size
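Readout is rescue of growth in alpha-synuclein-expressing yeast, so inhibitors of toxicity appear as activators. Growth after 24 hr at 30 deg C in galactose medium is quantified by luminescence.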
MBNL1 CUG block = MBNL1-poly(CUG) RNA binding inhibition; TR-FRET MBNL1-His/biotin-(CUG)12 binding, 665/545 ratio; Q9NR56; Potency, µM (highest dose often 57.5 µM), for inactives: top-dose activity change, negative = inhibition, usual class: inhibitors; hit rate 0.036% among 280,000; AID 2675; active = well fitted inhibition curve with a large enough effect in the signal ratio, with a control signal flat, not every such curve was filed as active; inconclusive = small, poorly fitted or top-dose-only effect, or effect the other way, or a change in a side signal; inactive = no such curve, though single readings can be large or run the other way; the % refers to the signal ratio; also: % is scaled to controls: 0 for no effect and ±100 for the full control effect
Target sequence (Q9NR56 whole entry, looked up): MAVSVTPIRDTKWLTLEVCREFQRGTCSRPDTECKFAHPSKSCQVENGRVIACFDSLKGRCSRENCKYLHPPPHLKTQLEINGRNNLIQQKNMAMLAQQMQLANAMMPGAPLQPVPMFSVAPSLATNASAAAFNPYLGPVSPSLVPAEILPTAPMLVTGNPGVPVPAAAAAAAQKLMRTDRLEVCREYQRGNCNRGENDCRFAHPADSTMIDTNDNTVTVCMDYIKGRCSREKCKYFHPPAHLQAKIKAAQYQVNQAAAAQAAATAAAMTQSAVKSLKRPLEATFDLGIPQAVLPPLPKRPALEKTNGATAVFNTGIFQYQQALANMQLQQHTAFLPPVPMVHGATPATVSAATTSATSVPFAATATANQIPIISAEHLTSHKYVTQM
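Compound titration spanned 92 nM–58 uM against the MBNL1-His/biotin-(CUG)12 complex. After 60 min at room temperature with 5 nM streptavidin-XL665 and 0.055 ng/ul terbium anti-His, ratiometric 665/545 nm emission (Ex 340 nm) normalized to controls.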
FUS suppressor = rescues growth of FUS-expressing yeast; S. cerevisiae FUS-expressing, growth rescue, OD600, 24 h; hit rate 0.24% among 390,000; Potency, µM (titrated, usually from 76.6 µM), hits mostly activators;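 also: plate controls were DMSO vehicle for no effect and reference control for full effect; nearly all actives have a fitted effect of over 55% in size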
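S. cerevisiae expressing FUS from galactose induction served as the toxicity model. Growth after 24hr at 30C, read as absorbance at 600 nm, indicates suppression of toxicity; compounds dosed at several concentrations.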
TDP-43 yeast inh = TDP-43 toxicity inhibition in yeast. hit rate 1.8% among 410,000. Potency, µM (titrated, usually from 46.1 µM), for the others: at the top dose growth rescue (activation), usual class: activators. TDP-43 expressing yeast growth rescue, BacTiter-Glo, 24 h; also: % of control where 0% means no effect; nearly all actives have a fitted effect of over 50% in size
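In this qHTS, compounds that restore growth of yeast expressing TDP-43 appear as activators. Cells (OD600=0.02, galactose medium, raffinose-pregrown) are incubated with compound 24 hr at 30 deg C and growth is quantified by BacTiter-Glo.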
Abeta yeast res = A-beta toxicity reversal in yeast; yeast expressing A-beta42, growth rescue, OD600, 48 h; response scale: 0% DMSO, 100% iron-clioquinol control; Potency, µM (titrated, usually from 46.1 µM), actives largely listed as activators; hit rate 0.063% among 410,000; also: nearly all actives have a fitted effect of over 55% in size
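Yeast A-beta toxicity model in growth medium with pinned compounds, 48 h at 30 C; growth read as absorbance at 600 nm. Normalized to FeCl3/clioquinol equimolar mix (positive) and DMSO (negative).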
Glioma ERSR ind = induces the endoplasmic reticulum stress response in human glioma cells. U87-MG GRP78 promoter luciferase reporter, 16 h. Potency, µM, without a hit: top-dose activation, hits mostly activators. hit rate 0.02% among 420,000. AID 602332; also: series mostly up to about 76 µM; % of control where 0% means no effect; nearly all actives have a fitted effect of over 35% in size
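Stably transfected U87-MG glioma cells carrying a GRP78-based luciferase sensor; 16 h compound incubation. Luminescence end-point read 10 min after Bright-Glo addition at room temperature.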
Starred values were filed as active, the others as inactive; i = inactive; ? = inconclusive; . = no result shown; [ ] = dose if it differs, or a comment. Rows were chosen to be rich in hits. Some 2% of all compounds tested hit in one or more screens of this group. Unless noted, calls follow the shape of the dose curve; as a rule, active = well fitted curve in the direction sought with a large enough effect; inconclusive = small, poorly fitted or top-dose-only effect, or another doubt; inactive = no such curve, though single readings can be large; an effect the other way counts as inactive or inconclusive. Potency is read from the fitted curve at half-maximal effect.

SMILES | aSyn yeast inh | MBNL1 CUG block | FUS suppressor | TDP-43 yeast inh | Abeta yeast res | Glioma ERSR ind
CC(C)=NNc1nc(-c2ccc([N+](=O)[O-])cc2)cs1 | 5.7% | ? | i | 12.6µM* | i | 0.5%
N#Cc1c(-c2ccccc2)nc2n(c1=O)CCS2 | 12.5% | 19.9% | i | 35.5µM* | i | -1.6%
O=S1(=O)CC(N2CCCC2)CN1 (configuration not stated) | . | . | i | . | . | .
CC(C)NC(=O)COC(=O)c1cncc(Br)c1 | 0.9% | -4.6% | i | -9.8% | i | -4.8%
O=C(C1CCCN(S(=O)(=O)c2cccc3nonc23)C1)N1CCN(c2cccc(Cl)c2)CC1 (configuration not stated) | 7.4% | 25.3% | i | -27.4% | i | -5.6%
O=C(NCCc1csc(-c2ccc(F)cc2)n1)c1cccc(F)c1 | . | . | i | 15.8µM* | i | -4.8%
Clc1ccccc1/C=C/c1nc(-c2cccnc2)no1 | -3.6% | 15.9% | i | 10µM* | i | 7.8%
CCOc1ccccc1NC(=O)Cc1noc2ccc(C)cc12 | . | . | i | ? | i | -2.4%
COC(=O)c1c(OCc2cccnc2)cc(=O)n2c1CCN(Cc1cc3c(cc1Cl)OCO3)CC2 | . | . | . | . | . | -6.2%
COc1ccc(-c2cc(C(=O)Nc3ccc(S(=O)(=O)Nc4ncccn4)cc3)c3ccccc3n2)cc1 | -10.2% | . | i | -1.2% | i | 6.0%
Cc1cc(C(=O)Nc2cccc(-c3nc(CNC(=O)c4cc5ccccc5[nH]4)c(C)o3)c2)c(C)o1 | . | . | . | . | . | -6.0%
Cc1cc(OC(=O)N2CCOCC2)cc(C)c1Cl | 6.5% | 5.3% | i | -21.0% | i | 1.9%
C=CCc1cccc(/C=N/NC(=O)CNc2ccccc2OC)c1O | 8.6% | 6.5% | i | 11.2µM* | i | -2.2%
COc1ccc(C(=O)Nc2ccc3nc(SCC(=O)N(C)c4ccccc4)sc3c2)cc1 | . | . | ? | 22.4µM* | i | -2.1%
COc1cc(CN2CCCC(n3cc(C(=O)N4CCCCC4)nn3)C2)cc(OC)c1OC (configuration not stated) | . | . | . | . | . | -1.0%
OC1(c2cccnc2)CCN(Cc2ccc3c(c2)CN(Cc2ccc4nsnc4c2)CCO3)CC1 | . | . | . | . | . | -4.8%
COc1ccc(NC(=O)N2c3ccccc3CC2C)cc1OC (configuration not stated) | . | -0.6% | i | 12.6µM* | i | 3.5%
CNC(=S)N/N=C1\CC(c2ccccc2)Oc2ccccc21 (configuration not stated) | -0.5% | 3.2% | i | 22.4µM* | i | 4.6%
Cc1cc(Nc2cccc(Cl)c2)nc2ccc(NC(=O)Cc3cccc(C(F)(F)F)c3)cc12 | . | . | ? | 15.8µM* | i | -2.2%
S=C(Nc1ccccn1)Nc1ccccc1Cl | -4.0% | -2.0% | i | 15.8µM* | i | ?
COc1ccc(-c2nc(N)ncc2Oc2ccccc2Br)c(O)c1 | 7.1% | ? | i | 0.0% | i[9.22 µM] | -1.6%
CCCCCCCCNC(=O)C1CSCCS(=O)(=O)N1Cc1ccc(OC)cc1 (configuration not stated) | . | . | i | . | . | .
COc1cccc(CNC(=O)CCSCc2ccccc2F)c1 | 6.3% | -7.5% | i | 14.1µM* | i | -4.5%
C=CCOC(=O)C1=C[C@H](c2ccc(Br)cc2)[C@@H](CCCO)[C@H](OCC)O1 | 9.2% | -4.3% | i | 22.4µM* | i | -6.1%
COc1ccccc1C(=O)O/N=C(\N)c1ccccc1Cl | -38.1% | . | i | 15.8µM* | i | 0.4%
SMILES | aSyn yeast inh | MBNL1 CUG block | FUS suppressor | TDP-43 yeast inh | Abeta yeast res | Glioma ERSR ind
Cc1cc(C)nc(NC(=O)/C=C/c2ccccc2Cl)c1 | -18.6% | 11.2% | . | 12.6µM* | i | 3.6%
CO[C@H]1[C@H](NC(=O)c2cccs2)c2ccccc2C12CCN(Cc1cccn1-c1ccccn1)CC2 | . | . | . | . | . | -3.1%
Cc1ccccc1C1C(C#N)=C2N=C(N)c3c(sc4c3CCCCC4)N2C2=C1C(=O)CC(C)(C)C2 (configuration not stated) | 0.7% | -6.2% | 28.2µM* | 8.8% | i | -1.7%
Cn1nc(C(=O)NCC2COc3ccccc3O2)c2ccccc2c1=O (configuration not stated) | 9.3% | . | i | 20µM* | i | -0.9%
Cc1cccc(-c2nnc(-c3ccc(N)cc3)o2)c1 | 8.2% | -0.4% | i | 8.91µM* | i | -10.7%
CCOC(=O)C1=CN(Cc2cccc(F)c2)S(=O)(=O)NC1c1ccc(Br)cc1F (configuration not stated) | 0.4% | . | i | 15.8µM* | i | 1.0%
Cc1c(C(=O)OC2CCCC2C)[nH]c2c1C(=O)CCC2 (configuration not stated) | -13.3% | 1.5% | i | 20µM* | i | 0.5%
COC(=O)Cc1ccc2sc(-c3ccccc3)nc2c1 | 0.0% | -1.3% | . | 16.2% | i | -2.8%
Cc1nc2n(c(=O)c1CCN1CCC(c3noc4cc(F)ccc34)CC1)CCC[C@@H]2O | . | . | . | . | . | -5.1%
O=C(CSc1ccc([N+](=O)[O-])cn1)Nc1cc(C(F)(F)F)ccc1N1CCOCC1 | 19.6% | ? | . | 20µM* | i | -4.3%
COc1ccc(CNC(=O)C2=C(C)C(=O)OC23CCC(C)CC3)cc1 (configuration not stated) | 8.4% | -10.3% | i | 15.8µM* | i | -0.7%
Oc1ccc2ccccc2c1CNc1ccc(Br)cn1 | 1.2% | 3.0% | i | 20µM* | i | 3.8%
CCn1c(SCC(=O)Nc2nc(-c3ccccc3)cs2)nnc1-c1ccccc1O | 13.7% | -7.3% | i | 20µM* | i | -1.2%
O=C(NCCc1csc(-c2ccc(C(F)(F)F)cc2)n1)c1ccc(F)c(F)c1 | -4.2% | . | ? | 25.1µM* | i | -2.7%
CCc1ccc(S(=O)(=O)N(C(=O)c2ccncc2)c2ccc3oc(C)c(C(=O)OC)c3c2)cc1 | . | . | i | 20µM* | i | 3.2%
COc1ccc2c(c1)CCCN2C(=O)C1CCCN(S(=O)(=O)c2ccc(Br)s2)C1 (configuration not stated) | . | . | i | . | . | .
CN(C(=O)C1CCN(c2cncnc2)CC1)C1CCCCC1 | . | . | i | . | . | .
C(=N\NC1=Nc2cccc3cccc1c23)/c1ccccn1 | 0.4% | ? | i | 20µM* | ? | 4.2%
Cc1ccc(-c2csc(NC(=O)CSC3=NCCS3)n2)cc1 | . | ? | i | 7.08µM* | i | 7.0%
CCOC(=O)N1C(=O)[C@](c2ccc(Cl)cc2)(C(C)C)N1C(=O)OCC | -16.5% | -0.6% | i | 15.8µM* | i | 3.4%
Cc1ccc(C2CC(c3ccccc3)=NN2c2ccc(S(N)(=O)=O)cc2)cc1 (configuration not stated) | 13.7% | . | ? | ? | i | -10.0%
CCCCCCOc1ccc(C2C(=O)N(C3CCCCC3)CC(=O)N2CCC)cc1 (configuration not stated) | . | . | i | 15.6% | i | -3.8%
COc1ccc(-c2oc3ccc(N4CCOCC4)cc3c2/C=C/c2ccc(OC)c(OC)c2)cc1 | 1.8% | 11.5% | 12.6µM* | 11.1% | i | -2.4%
O=C(N/N=C/c1sc(N2CCOCC2)nc1-c1ccccc1)c1ccccc1O | -5.6% | . | i | 14.1µM* | i | -2.6%
CCC(=O)c1ccc(OCc2ccc(C(=O)OC)cc2)c(OC)c1 | -12.3% | 14.3% | i | 19.6% | i | -0.9%
O=[N+]([O-])c1nn(-c2ccc3c(c2)OCCO3)n(O)c1=NC1CCCC1 | -0.3% | ? | i | 5.01µM* | i | -6.1%
C=CC[C@@H](CC(=O)N[C@@H](CO)Cc1ccccc1)C(=O)N[C@H](C)COC(=O)[C@@H](CC=C)Cc1ccc(F)cc1 | 0.1% | . | i | 14.5% | i | -5.8%

Assay outcomes: PubChem BioAssay, National Center for Advancing Translational Sciences (NCATS)
